Results filed as inconclusive are left out. Values without a mark were called inactive. The source made the active and inactive calls. Calls come from the whole dose curve; as a rule, active = well fitted inhibition curve with a large enough effect in the signal ratio in the repeat runs (not every such curve was filed as active); inconclusive = weak or mixed curves, or effect the other way; inactive = flat fitted curve, though single readings scatter; the % refers to the signal ratio.
Experiment: cAMP Responsive Elements (CRE) small molecule antagonists, cell-based qHTS assay (AID 1963591)
Conditions: CRE-bla HEK293T, beta-lactamase FRET ratio; series mostly up to 92.4 µM; activity change, negative = inhibition: at the top concentration
Excerpt: U.S. Tox21 Program National Center for Advancing Translational Sciences [NCATS] Division of Preclinical Innovation [DPI] U.S. Environmental Protection Agency [EPA] National Institutes of Environmental Health Sciences [NIEHS] National Toxicology Program [NTP] U.S. Food and Drug Administration [FDA] Tox21 Assay Overview: CREB (cyclic-AMP Responsive Element Binding Protein) is a cellular transcription factor. It binds to certain DNA sequences called cAMP Responsive Elements (CRE) and regulates the transcription of the genes. […] This cell line can be used to find agonists/antagonists of the cyclic AMP signaling pathway. The activation of the report gene under culture conditions can be detected by fluorescence intensity. This cell line has been used to screen the Tox21 10K compound library to […].
Tox21 Assay Protocol Summary: CRE-bla Hek 293T cells were suspended in assay medium (DMEM containing 10% dialyzed FBS, 0.1 mM NEAA, 1 mM sodium pyruvate and 25 mM HEPES) and dispensed at 2,000 cells/4 uL /well into 1536-well black wall/clear bottom plates using a Multidrop Combi (ThermoFisher Scientific, Waltham, MA) dispenser. After the assay plates were incubated at 37 C/5% CO2 for 18 hrs, 23 nL of compounds dissolved in DMSO, positive controls or DMSO only was transferred to the assay plate by a pintool workstation (Kalypsys, San Diego, CA), followed by addition of 1 […] uL of 1.25uM NKH477 (0.25 uM as final concentration) in assay medium using a Flying Reagent Dispenser (Aurora Discovery, San Diego, CA). The plates were incubated at 37 C and 5% CO2 for 3 hrs. Then 1 uL of LiveBLAzer B/G FRET substrate (Invitrogen, Carlsbad, CA) was added to each well using Bioraptr Flying Reagent Dispenser (FRD, Aurora Discovery, San Diego, CA). The plates were incubated at room temperature for 2 h.
% is set by controls: 0 for no effect and ±100 for the full control effect.

Compared with `O=S(=O)(O)CC(O)CCl` (stereo not given), `CC(COCC(C)OC(=O)c1ccccc1)OC(=O)c1ccccc1` (stereo not given) is higher in “activity change, negative = inhibition” value: -0.713% for the first, 8.15% for the second.

First: Cc1ccc(N)cc1[N+](=O)[O-]
Second: Cc1ccc(C(=O)O)cc1
The “activity change, negative = inhibition” value of the first is lower: -0.0458% for the first, 5.5% for the second.

Going from `CC1(C)[C@H]2CC[C@]1(C)[C@H](O)C2` to `CC1CCC(C(C)(C)O)CC1` (stereo not given), the “activity change, negative = inhibition” value rises from 1.33% to 12.3%.

Compared with `CCC(C)(C)C1CCCCC1OC(C)=O` (stereo not given), `C=CC(=O)OCCN(CC)CC` is higher in “activity change, negative = inhibition” value: 0.0934% for the first, 0.76% for the second.

Compared with `Cc1cc(CCC(=O)OCCOCCOCCOC(=O)CCc2cc(C)c(O)c(C(C)(C)C)c2)cc(C(C)(C)C)c1O`, `CCCO[Si](OCCC)(OCCC)OCCC` is lower in “activity change, negative = inhibition” value: 9.17% for the first, -7.34% for the second.

First: SCCSCCS
Second: NCCOCCN
The “activity change, negative = inhibition” value of the first is lower: -6.67% for the first, -2.56% for the second.

Going from `COc1ccc(C#N)cc1` to `O=C(OC(=O)c1ccccc1)c1ccccc1`, the “activity change, negative = inhibition” value rises from 0.533% to 6.12%.

Going from `Cc1ccc(NC(=O)N(C)C)cc1NC(=O)N(C)C` to `O=C(C(=O)c1ccco1)c1ccco1`, the “activity change, negative = inhibition” value rises from -6.66% to -4.74%.

First: C1=CCC2CC=CC2C1 (stereo not given)
Second: O=c1[nH]c2ccc(Cl)cc2o1
The “activity change, negative = inhibition” value of the first is lower: -4.55% for the first, 27.3% for the second.

With `C=C1C[C@]23C[C@@]1(O)CC[C@H]2[C@@]12C=C[C@H](O)[C@@](C)(C(=O)O1)[C@H]2[C@@H]3C(=O)O` the Potency was “inactive”.
With `CN(C)CCC=C1c2ccccc2CCc2ccccc21` the Potency was “inactive”.
In the case of `c1ccc2sc(SSN3CCOCC3)nc2c1`, the Potency is reported as “inactive”.
With `C=CC(=O)NCOCCCC` the Potency was “inactive”.
With `CCCCCC/C(C=O)=C\c1ccccc1` the Potency was “inactive”.
For `NCCNCCNCCN`, the Potency was “inactive”.
In the case of `COc1ccc(C(=O)CC(=O)c2ccc(C(C)(C)C)cc2)cc1`, the Potency is reported as “inactive”.
In the case of `O=c1[nH]cnc2[nH]ncc12`, the Potency is reported as “inactive”.

First: CCCCCCCCCCCCCCCC(=O)NCCO
Second: CC(=O)NC(Cc1ccccc1)C(=O)O (stereo not given)
The “activity change, negative = inhibition” value of the first is higher: 0.71% [at 42.4 µM] for the first, -5.24% [at 42.4 µM] for the second.

First: CC1(C)Oc2ccc(C#N)cc2[C@@H](N2CCCC2=O)[C@@H]1O
Second: CCOC(=O)N1CCC(=C2c3ccc(Cl)cc3CCc3cccnc32)CC1
The “activity change, negative = inhibition” value of the first is higher: 2.15% [at 42.4 µM] for the first, -22.7% [at 42.4 µM] for the second.

First: CC(C)CCCC(C)N (stereo not given)
Second: COc1cc(C)c(Cc2cnc(N)nc2N)cc1OC
The “activity change, negative = inhibition” value of the first is higher: -1.23% [at 42.4 µM] for the first, -3.71% [at 42.4 µM] for the second.

Compared with `COc1cc(S(N)(=O)=O)cc(C(=O)O)c1OC`, `NS(=O)(=O)c1cc2c(cc1Cl)NC(CC1CCCC1)NS2(=O)=O` (stereo not given) is higher in “activity change, negative = inhibition” value: -4.83% [at 42.4 µM] for the first, -2.2% [at 42.4 µM] for the second.

Compared with `CC(=O)Nc1ncc([N+](=O)[O-])s1`, `CNC(=O)c1c(I)c(NC(C)=O)c(I)c(C(=O)O)c1I` is lower in “activity change, negative = inhibition” value: -1.61% [at 42.4 µM] for the first, -12.7% [at 42.4 µM] for the second.

Compared with `O=c1[nH]c2cc(C(F)(F)F)c(N3CCOCC3)cc2n(CP(=O)(O)O)c1=O`, `C[N+](C)(C)CC[N+]1(C)Cc2c(Cl)c(Cl)c(Cl)c(Cl)c2C1` is higher in “activity change, negative = inhibition” value: -7.21% [at 42.4 µM] for the first, 1.14% [at 42.4 µM] for the second.

With `CN(C)c1ccc(/C=C/c2ccc([N+](=O)[O-])cc2)cc1` the activity change, negative = inhibition was 1.12% [at 8.39 µM].

With `CC1=CC[C@@H]2C[C@H]1C2(C)C` the activity change, negative = inhibition was 3.33% [at 18.9 µM].
